The list is not random: actives were taken first. Their share in the collection is about 3.4%.
RE007 growth inh: less growth of the S. pombe RE007 Vpr strain; Potency, µM (titrated, usually from 92.2 µM), inactives show top-dose activity change, negative = less growth, most hits filed as inhibitors; 360,000 tested, 0.21% active; S. pombe RE007 Vpr strain, BacTiter-Glo ATP luminescence, 24 h; AID 651644; active = well fitted falling curve with a large enough effect; inconclusive = small, poorly fitted or top-dose-only effect; inactive = no such curve, though single readings can be large or run the other way; also: nearly all actives have a fitted effect of over 50% in size
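Fission yeast RE007 carrying one integrated HIV-1 vpr copy, seeded at OD 0.01 in PMG+AL medium with 23 nL pinned compound. Grown 24 h at 30 degrees; viability read by BacTiter-Glo luminescence after 5 min.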
AmpC inh no detg: inhibitors of E. coli AmpC beta-lactamase without detergent. AmpC nitrocefin hydrolysis, absorbance 480 nm, 0.0001% Triton. AID 485341. 330,000 tested, 0.52% active. P00811. Potency, µM (top dose mostly 57.1 µM), without a hit: top-dose activity change, negative = inhibition, actives largely listed as inhibitors;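 also: plate controls were no compound for no effect and no enzyme for full effect; nearly all actives have a fitted effect of over 20% in size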
Target sequence (P00811 whole entry, looked up): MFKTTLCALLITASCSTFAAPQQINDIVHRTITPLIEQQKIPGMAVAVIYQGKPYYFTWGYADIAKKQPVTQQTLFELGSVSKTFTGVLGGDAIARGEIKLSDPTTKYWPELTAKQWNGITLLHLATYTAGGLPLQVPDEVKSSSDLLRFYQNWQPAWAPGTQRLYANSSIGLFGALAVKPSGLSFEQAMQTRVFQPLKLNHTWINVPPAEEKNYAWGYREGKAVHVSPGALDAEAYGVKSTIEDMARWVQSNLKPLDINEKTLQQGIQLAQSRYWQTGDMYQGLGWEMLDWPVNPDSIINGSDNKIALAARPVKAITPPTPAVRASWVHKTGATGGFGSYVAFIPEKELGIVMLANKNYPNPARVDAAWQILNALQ
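AmpC (5.3 nM in the dispensed reagent) in 20 mM phosphate pH 7.0 with 0.01% (detergent screen) or 0.0001% Triton X-100 was preincubated with compounds for 15 min at room temperature. Nitrocefin was then added from an 800 uM solution, and hydrolysis was followed at 480 nm.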
Giardia FBPA inh: blocks Giardia fructose-bisphosphate aldolase activity. purified Giardia FBPA. Potency, µM (doses to about 59.6 µM), without a hit: at the top dose activity, negative = inhibition, most hits filed as inhibitors. 290,000 tested, 0.71% active. AID 2451; also: nearly all actives have a fitted effect of over 55% in size
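40 nM FBPA preincubated 10 min at RT with compound (up to 57.5 uM final), then substrate plus GAPDH/TPI/NAD/arsenate coupling and diaphorase/resazurin added. Fluorescence read after 20 min at RT, 525/598 nm.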
AmpC detergent: inhibitors of E. coli AmpC beta-lactamase with detergent; AmpC hydrolysis of nitrocefin, absorbance 480 nm, 0.01% Triton; AID 485294; Potency, µM (titrated, usually from 114 µM), for inactives: at the top dose activity change, negative = inhibition, hits mostly inhibitors; 370,000 tested, 0.041% active;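 also: 0% = no-compound wells and -100% = no-enzyme wells; nearly all actives have a fitted effect of over 25% in size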
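20 mM phosphate pH 7.0 + 0.01% (detergent screen) or 0.0001% Triton X-100; 5.3 nM AmpC reagent; cpd preinc 15 min RT; nitrocefin (800 uM stock) to start; A480 q20 s × 4 min; Activity was normalised to no-enzyme and no-compound control wells.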
Sm TGR block: inhibitors of Schistosoma mansoni thioredoxin glutathione reductase; Q962Y6; purified TGR, DTNB reduction, TNB absorbance 405 nm; 360,000 tested, 3% active; Potency, µM (series often up to 114 µM), for the others: top-dose activity change, negative = inhibition, usual class: inhibitors; also: nearly all actives have a fitted effect of over 60% in size
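First, TGR (20 nM dispensed) and NADPH were mixed with compound. Second, a 15 min room-temperature incubation followed. Third, further NADPH and then DTNB were added to start the reaction. Finally, TNB absorbance was monitored kinetically.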
Starred values were filed as active, the others as inactive; ? = inconclusive; · = no result given; [ ] = remark or other dose. Unless noted, calls follow the shape of the dose curve; as a rule, active = well fitted curve in the direction sought with a large enough effect; inconclusive = small, poorly fitted or top-dose-only effect, or another doubt; inactive = no such curve, though single readings can be large; an effect the other way counts as inactive or inconclusive. Unless noted, % is scaled to controls: 0 for no effect and ±100 for the full control effect; potency is read from the fitted curve at half-maximal effect.

SMILES	RE007 growth inh	AmpC inh no detg	Giardia FBPA inh	AmpC detergent	Sm TGR block
Cn1c(=O)n(C)c2cc(S(=O)(=O)N3CCN(c4ccccc4)CC3)ccc21	0.9%	-20.7%	6.2%	6.2%	7.3%
O=C(O)CC1(CC(=O)N2CCC(C(=O)O)CC2)CCCC1	-12.0%	-52.7%	7.6%	44.7µM*	-27.5%
O=C(CCN1C(=O)/C(=C/c2cccs2)SC1=S)Nc1ccc(C(=O)O)cc1	19.8%	-34.7%	16.6%	5.8%	6.3%
COc1cccc(/C=N/Nc2ccc([N+](=O)[O-])cc2)c1O	10.7%	48.9%	-5.2%	-4.6%	4.3%
CCN(CC)c1ccc(S(=O)(=O)Nc2cc(Cl)ccc2Cl)cc1NC(=S)NC(=O)C1CCCC1	1.6%	25.1µM*	-2.0%	?	-1.4%
Cc1ccc(S(=O)(=O)n2nc(OC(=O)c3cccc(F)c3)cc2N)cc1	-11.3%	-33.2%	4.0%	-6.1%	12.6µM*
CCC(CC)c1nn2c(N)c(/C=C3\C(C)=Nc4ccccc43)c(=O)nc2s1	-6.2%	7.94µM*	5.5%	-5.7%	-27.2%
Cn1c2ccccc2c(=O)c2ccc(C#Cc3ccccn3)cc21	-9.7%	-18.6%	-2.0%	?	31.6µM*
Cc1ccc(C(=O)NN2C(=O)C3C4C=CC(C4)[C@@H]3C2=O)cc1 (some centres undefined)	4.7%	-17.5%	2.8%	-7.0%	-17.1%
Cc1cccc(CS(=O)(=O)c2ncc(Cl)c(C(=O)NCc3ccc4c(c3)OCO4)n2)c1	0.9%	-19.8%	-11.5%	?	6.31µM*
Nc1c(C(=O)Nc2ccc(Cl)cc2)sc2nc3c(cc12)N1CCC3CC1	·	·	·	0.9%	-11.4%
C#CCNC(=O)C[C@@H]1C[C@@]2(C(=O)OCC)CCC=C2N(Cc2cccc3ccccc23)C1=O	2.5%	·	·	·	·
Cc1ccc(NS(=O)(=O)c2ccc(Br)s2)nc1	11.7%	1.7%[2.29 µM]	7.92µM*	-4.7%	15.8µM*
Cc1ccc(N2CC(C(=O)N/N=C/c3sccc3C)CC2=O)cc1 (centres undefined)	-11.5%	20.2%	1.4%	2.0%	6.0%
O=C(CCCSc1nc2ccccc2c(=O)[nH]1)c1ccccc1	29.1%	-25.8%	-23.5%	1.5%	-0.2%
COc1ccc(/C=C(\C#N)C(=O)NC2CCS(=O)(=O)C2)cc1OC (centres undefined)	13.9%	-12.5%	-1.0%	?	1.0%
CCCN(C(=O)/C=C/c1ccco1)c1c(N)n(Cc2ccccc2)c(=O)[nH]c1=O	0.2%	-6.8%	2.8%	3.5%	44.7µM*
CN(C)c1ccc(CNC(=O)C2CCN(S(=O)(=O)c3ccc4c(c3)CCCC(=O)N4)CC2)cc1	-1.5%	11.7%	·	1.5%	-15.3%
COC(=O)c1c(C)oc(C)c1S(=O)(=O)NCC1CC1	-17.6%	-12.3%	2.7%	2.6%	4.5%
CCSc1nnc(NC(=O)C2CCCN(S(=O)(=O)c3cnc[nH]3)C2)s1 (centres undefined)	5.1%	44.7µM*	-6.5%	7.9%	2.8%
CCOc1cc(CNc2ccc(N(C)C)cc2)cc(Br)c1OCC(=O)NC(C)(C)C	?	?	5µM*	2.7%	-30.5%
CSc1ccc(C(=O)C2CCCN(C(=O)c3nn(C)c(=O)c4ccccc34)C2)cc1 (centres undefined)	8.5%	-6.9%	0.3%	?	14.1µM*
O=[N+]([O-])c1ccccc1NCc1c(O)ccc2ccccc12	·	-46.1%	?	-8.0%	1.78µM*
COc1ccc(S(=O)(=O)Nc2ccc(S(=O)(=O)Nc3nccs3)cc2)cc1	4.1%	-41.0%	6.8%	2.5%	-2.3%
Cc1ccc(C(=O)OCC(=O)NC2CCCCC2)cc1S(=O)(=O)N1CCCCC1	17.4%	-3.0%	·	-8.6%	-2.4%
SMILES	RE007 growth inh	AmpC inh no detg	Giardia FBPA inh	AmpC detergent	Sm TGR block
CC(C)Cc1cc(-c2ccco2)c(C#N)c(N)n1	7.6%	-22.9%	-9.2%	-16.3%	35.5µM*
CC(Sc1nnc(-c2cccs2)n1-c1ccccc1)C(=O)NCc1ccco1 (centres undefined)	13.9%	-14.0%	0.3%	-7.1%	44.7µM*
Cc1ccc(Cn2c(C(C)Nc3nc(-c4ccc(Cl)c([N+](=O)[O-])c4)cs3)nc3cc(C(F)(F)F)ccc32)cc1 (centres undefined)	-2.9%	·	·	·	·
Cc1ccccc1C(=O)OC1OC(=O)C(Cl)=C1Nc1ccc(C(=O)O)cc1 (centres undefined)	-6.5%	1.12µM*	-3.2%	1.26µM*	-18.1%
COC(=O)C(N)Cc1ccc(O)c(O)c1 (centres undefined)	-7.9%	-12.7%	?	-1.3%	7.94µM*
Fc1cccc(NC(=S)NC2CCCCCCC2)c1	8.2%	12.6µM*	·	2.6%	-4.8%
Cc1ccc(S(=O)(=O)CNC(=S)c2ccc3ccccc3c2)cc1	-1.7%	-35.8%	-12.8%	-3.1%	3.16µM*

Assay outcomes as filed in PubChem BioAssay.
